From paper PMC12864922, “TDP-43 directly inhibits mRNA accumulation in neurites through modulation of mRNA stability” come the findings set out here.

Positions count from the first letter of the chain named. The full ranking holds about 9,900 sequences; the median of “r (bound/input frequency ratio)” is about 0.7, and the highest 2% start at about 6.5. This is one part of a sample in which the highest values are shown more often than they occur.

B1: ENSMUSG00000032194.180|Kank2|82:88;185:189 (ssRNA)
RNA: GGGAGUUCUACAGUCCGACGAUCGCUUCGAUAUCCGCAUGCUAUGGCCUCAGAGCACUCCCAGAACUAGCUUAAAGUGACAGGCUUUGCUGAAAUCCAAAGGGACAAAAGAGUAGUUUUAUGUUACACACAUUGUUUUUAAUGCCCUGGAGCUCCUGCUGGUGACAGGAGAGACAGACAGGCUGCACCUUUCUCUAACUGGGGUUCCUUUCUGGCCCCAGGAUCUCACACACGUUCGUGGGGGGAUUUUGUUGUUGUUUCUUUGUUUCUUUUCUUCAUAAAGAAGAAAAAGGAAACAACUUCUCUCUUGCGGUCGCACUAGUGUGGAAUUCUCGGGUGUCAAGG
B2: ENSMUSG00000061578.618|Ksr2 (ssRNA)
RNA: GGGAGUUCUACAGUCCGACGAUCGCUUCGAUAUCCGCAUGCUAGUGGCUUGCCUGGCUGGCCUGUGAUAUAGUGGACUGUCUUAGUGAUCGGACUUCAGGGAGCAACCUAUAGGAAAUGCAAAGGCUUAGAGGGGACGGACAGCUCCCUGACCCUGGAUGGCCAGGAAUGGUGCUAGCUAGGGUGUGAGCCAAGCCCUUGAGGCUACUGUGAGUUAUGAGAUGUGUCCAACCCUCAGCCCACAGACUGCAUAUGCCCCAGGACAGCUGUGAAGGUGACCCAAUACAAAAUCGUAAACUAACUUCUCUUGCGGUCGCACUAGUGUGGAAUUCUCGGGUGUCAAGG
B3: ENSMUSG00000061578.593|Ksr2 (ssRNA)
RNA: GGGAGUUCUACAGUCCGACGAUCGCUUCGAUAUCCGCAUGCUAUCUGGGAUAAAAAAAAAAAGUCAAAAGAAAUAAAAUAUGAUUCAGGCAAAUUCAAUGCAACUCAAAAUUUCCACCAAUCCCAUAUUGUCCCUAGCAAUGACAAAAUUAUUUGCAAGACAGACCCUGUGACCUGUAGAGGCAAAAUAUAUGGUGGCUUGCCUGGCUGGCCUGUGAUAUAGUGGACUGUCUUAGUGAUCGGACUUCAGGGAGCAACCUAUAGGAAAUGCAAAGGCUUAGAGGGGACGGACAGCUCCCUGACCCUCUUGCGGUCGCACUAGUGUGGAAUUCUCGGGUGUCAAGG
B4: ENSMUSG00000061578.1182|Ksr2 (ssRNA)
RNA: GGGAGUUCUACAGUCCGACGAUCGCUUCGAUAUCCGCAUGCUAUGUCCUCGGGUGUCUCUGCUGUAUAUAGGCCAGUCACAAGCCCUUCUAAAAGCCUGCUCUUGUCUGCUUUUGUUUCUCCACCAUGCCCCCUGCCACCUCUUCUGACAGUGCUCAGAUUUAUCAGCCACCUGACCCACAGACCCAUAUGGACACACUAGAAAGCCCAUCCUAGGUCUUUCCAUGGUCUCUCACACCCCUGUCCCCGUCCCCUCCACCCCCCGGCAGCAUGCUUCACUCUAUGAAUGAGCCGCUGGGAUAUUCUCUUGCGGUCGCACUAGUGUGGAAUUCUCGGGUGUCAAGG
B5: ENSMUSG00000061578.1469|Ksr2|24:28 (ssRNA)
RNA: GGGAGUUCUACAGUCCGACGAUCGCUUCGAUAUCCGCAUGCUAUGGAUGGGUGAAUGGAUGGAUAGCAUACUGAAUAAAUGGAUGGAUGGAUGGAUUGAUUUGUGAAUGAAUGGAUGAAUGGAUGGGUAGGUGGGUGGAUGCAUAGGCAAGUAGAUGAAUGAAUAUGUGGGUAGAAGGGUGAGUGGGUGGAUGAAUGGAUGGAUAGGUUGGUAGGUUAAUGUAUUCGUGGAUGGGUGAAUGGAUGGAUGGAUAGAUAGAUGGGAAGGUGGAUGGACAGAUGGAUGGAUGGAUAGAUAGAUGGACUCUUGCGGUCGCACUAGUGUGGAAUUCUCGGGUGUCAAGG
B6: ENSMUSG00000061578.1466|Ksr2|42:46 (ssRNA)
RNA: GGGAGUUCUACAGUCCGACGAUCGCUUCGAUAUCCGCAUGCUAUAUGAAUGAAUGGAUGAAUGGAUGGGUGAAUGGAUGGAUAGCAUACUGAAUAAAUGGAUGGAUGGAUGGAUUGAUUUGUGAAUGAAUGGAUGAAUGGAUGGGUAGGUGGGUGGAUGCAUAGGCAAGUAGAUGAAUGAAUAUGUGGGUAGAAGGGUGAGUGGGUGGAUGAAUGGAUGGAUAGGUUGGUAGGUUAAUGUAUUCGUGGAUGGGUGAAUGGAUGGAUGGAUAGAUAGAUGGGAAGGUGGAUGGACAGAUGGAUGCUCUUGCGGUCGCACUAGUGUGGAAUUCUCGGGUGUCAAGG
B7: ENSMUSG00000061578.1472|Ksr2|6:10 (ssRNA)
RNA: GGGAGUUCUACAGUCCGACGAUCGCUUCGAUAUCCGCAUGCUAGAUAGCAUACUGAAUAAAUGGAUGGAUGGAUGGAUUGAUUUGUGAAUGAAUGGAUGAAUGGAUGGGUAGGUGGGUGGAUGCAUAGGCAAGUAGAUGAAUGAAUAUGUGGGUAGAAGGGUGAGUGGGUGGAUGAAUGGAUGGAUAGGUUGGUAGGUUAAUGUAUUCGUGGAUGGGUGAAUGGAUGGAUGGAUAGAUAGAUGGGAAGGUGGAUGGACAGAUGGAUGGAUGGAUAGAUAGAUGGACAGGUGGUUGGUGGAUAACUCUUGCGGUCGCACUAGUGUGGAAUUCUCGGGUGUCAAGG
B8: ENSMUSG00000061578.1467|Ksr2|36:40 (ssRNA)
RNA: GGGAGUUCUACAGUCCGACGAUCGCUUCGAUAUCCGCAUGCUAUGAAUGGAUGAAUGGAUGGGUGAAUGGAUGGAUAGCAUACUGAAUAAAUGGAUGGAUGGAUGGAUUGAUUUGUGAAUGAAUGGAUGAAUGGAUGGGUAGGUGGGUGGAUGCAUAGGCAAGUAGAUGAAUGAAUAUGUGGGUAGAAGGGUGAGUGGGUGGAUGAAUGGAUGGAUAGGUUGGUAGGUUAAUGUAUUCGUGGAUGGGUGAAUGGAUGGAUGGAUAGAUAGAUGGGAAGGUGGAUGGACAGAUGGAUGGAUGGACUCUUGCGGUCGCACUAGUGUGGAAUUCUCGGGUGUCAAGG
B9: ENSMUSG00000061578.1465|Ksr2|48:52 (ssRNA)
RNA: GGGAGUUCUACAGUCCGACGAUCGCUUCGAUAUCCGCAUGCUAUAGGUAUAUGAAUGAAUGGAUGAAUGGAUGGGUGAAUGGAUGGAUAGCAUACUGAAUAAAUGGAUGGAUGGAUGGAUUGAUUUGUGAAUGAAUGGAUGAAUGGAUGGGUAGGUGGGUGGAUGCAUAGGCAAGUAGAUGAAUGAAUAUGUGGGUAGAAGGGUGAGUGGGUGGAUGAAUGGAUGGAUAGGUUGGUAGGUUAAUGUAUUCGUGGAUGGGUGAAUGGAUGGAUGGAUAGAUAGAUGGGAAGGUGGAUGGACAGACUCUUGCGGUCGCACUAGUGUGGAAUUCUCGGGUGUCAAGG
B10: ENSMUSG00000061578.1468|Ksr2|30:34 (ssRNA)
RNA: GGGAGUUCUACAGUCCGACGAUCGCUUCGAUAUCCGCAUGCUAGAUGAAUGGAUGGGUGAAUGGAUGGAUAGCAUACUGAAUAAAUGGAUGGAUGGAUGGAUUGAUUUGUGAAUGAAUGGAUGAAUGGAUGGGUAGGUGGGUGGAUGCAUAGGCAAGUAGAUGAAUGAAUAUGUGGGUAGAAGGGUGAGUGGGUGGAUGAAUGGAUGGAUAGGUUGGUAGGUUAAUGUAUUCGUGGAUGGGUGAAUGGAUGGAUGGAUAGAUAGAUGGGAAGGUGGAUGGACAGAUGGAUGGAUGGAUAGAUACUCUUGCGGUCGCACUAGUGUGGAAUUCUCGGGUGUCAAGG
B11: ENSMUSG00000061578.1463|Ksr2|60:64 (ssRNA)
RNA: GGGAGUUCUACAGUCCGACGAUCGCUUCGAUAUCCGCAUGCUAUAGGUGGGUAGAUAGGUAUAUGAAUGAAUGGAUGAAUGGAUGGGUGAAUGGAUGGAUAGCAUACUGAAUAAAUGGAUGGAUGGAUGGAUUGAUUUGUGAAUGAAUGGAUGAAUGGAUGGGUAGGUGGGUGGAUGCAUAGGCAAGUAGAUGAAUGAAUAUGUGGGUAGAAGGGUGAGUGGGUGGAUGAAUGGAUGGAUAGGUUGGUAGGUUAAUGUAUUCGUGGAUGGGUGAAUGGAUGGAUGGAUAGAUAGAUGGGAAGGCUCUUGCGGUCGCACUAGUGUGGAAUUCUCGGGUGUCAAGG
B12: ENSMUSG00000061578.1469|Ksr2 (ssRNA)
RNA: B5 RNA with C67G, A68U, U69A, A70U, C71G

Sequence of TDP-43 (Q13148 whole entry): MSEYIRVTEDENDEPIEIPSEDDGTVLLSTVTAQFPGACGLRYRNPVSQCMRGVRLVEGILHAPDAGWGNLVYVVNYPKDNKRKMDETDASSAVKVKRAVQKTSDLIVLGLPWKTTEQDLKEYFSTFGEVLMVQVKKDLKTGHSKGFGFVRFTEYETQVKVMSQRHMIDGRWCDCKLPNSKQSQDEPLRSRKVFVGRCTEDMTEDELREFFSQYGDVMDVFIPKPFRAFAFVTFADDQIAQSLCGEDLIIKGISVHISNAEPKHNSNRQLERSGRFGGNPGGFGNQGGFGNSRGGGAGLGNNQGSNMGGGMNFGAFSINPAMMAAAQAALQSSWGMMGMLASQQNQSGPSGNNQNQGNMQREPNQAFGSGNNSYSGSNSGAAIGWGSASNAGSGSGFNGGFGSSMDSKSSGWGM

For the assay, the target named is TDP-43 (Homo sapiens, UniProt Q13148 1-414). Description: RNA Bind-n-Seq with designed 260-mer pool; 25 mM Tris-HCl, 150 mM KCl, 3 mM MgCl2, BSA (printed 500 mg/mL), 20 units/mL SUPERase IN; pH not stated; 500 nM RNA pool, 1 h, 4 C; TDP-43 5, 50, 500 nM; high values mean tight binding. To be noted: protein: recombinant; tags: SBP (GST cleaved off with PreScission; pGEX-GST-SBP). The procedure, abridged:
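Binding (R) is the ratio of each oligo's mapped-read-normalized abundance in the bound fraction to its abundance in the input. To obtain it, SBP-tagged recombinant TDP-43 (5, 50 or 500 nM) on streptavidin beads was incubated with 500 nM of an in vitro-transcribed 260-nt 3′ UTR oligo pool for 1 h at 4 °C in 25 mM Tris-HCl, 150 mM KCl, 3 mM MgCl2, BSA and SUPERase IN. The RNA retained after washing was released with biotin, then reverse transcribed, amplified by PCR and sequenced.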
With B1, the binding signal was 0.125 R (bound/input frequency ratio).

B2: the binding signal is 0.616 R (bound/input frequency ratio).

In the case of B3, the binding signal is 0.762 R (bound/input frequency ratio).

As for B4, the binding signal was 0.904 R (bound/input frequency ratio).

Take B5: the binding signal is 12.1 R (bound/input frequency ratio).

Turning to B6, the binding signal is 6.95 R (bound/input frequency ratio).

In the case of B7, the binding signal was 5.45 R (bound/input frequency ratio).

Consider B8, for which the binding signal is 6.51 R (bound/input frequency ratio).

Consider B9, for which the binding signal is 5.93 R (bound/input frequency ratio).

With B10, the binding signal is 8.93 R (bound/input frequency ratio).

As for B11, the binding signal was 4.6 R (bound/input frequency ratio).

On to B12, for which the binding signal is 5.88 R (bound/input frequency ratio).
